Data published in PubChem BioAssay AID1856 (The Scripps Research Institute Molecular Screening Center, 2009).
Out of some 1,300 compounds screened, fewer than 10 were called active. How the calls were made is not given here. Only a sample is shown.

system: metallo-beta-lactamase IMP-1 (Pseudomonas aeruginosa); test: IMP-1 enzyme inhibition by VIM-2 hits – biochemical, epi-absorbance readout, triplicate, selectivity assay for selective VIM-2 inhibitor project, confirmation (AID 1856); conditions: purified IMP-1, nitrocefin hydrolysis, epi-absorbance fluorescence; at 5.6 µM; active compounds read high;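 further: 0% = enzyme with vehicle and 100% = vehicle without enzyme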

inhibition, inactive:
CN1CCN(c2ccc(NC(=O)c3ccc4c(c3)[nH]c(=O)n4Cc3ccc(F)cc3)cc2)CC1 -2.45%, Nc1cccc2c1C(=O)N(Cc1nnc(-c3ccccc3Br)o1)C2=O -1.84%, O=C(NC(=S)Nc1ccccc1C(=O)O)c1ccc(-c2ccc(Br)cc2)o1 -2.92%, Cn1c2ccccc2c(=O)c2c(O)cccc21 1.94%, O=c1[nH]c(-c2ccccc2)c(-c2ccccc2)[nH]1 -1.69%, COc1ccc(/C=N/N(C)C2=NS(=O)(=O)c3ccccc32)cc1OC -2.33%, CCOc1cc(/C=C2\SC(N3CCCCC3)=NC2=O)ccc1O -4.28%, CCN1CCN(C(=O)Cn2nc(C)n3c(cc4c(OC)cccc43)c2=O)CC1 -3.39%, Clc1cc(-c2ccc(/C=N/n3cnnc3)o2)ccc1Br -2.66%, Nc1nnc2c(C(F)(F)F)nc3ccccc3n12 -2.31%, Cc1ccc(Cl)cc1-c1ccc(/C=N/n2cnnc2)o1 -3.92%, COc1ccc(CCn2c(=N)c(C(=O)NCC3CCCO3)cc3c(=O)n4cccc(C)c4nc32)cc1OC (configuration not stated) -3.13%, COC(=O)c1ccc(-c2noc(CN(Cc3ccccn3)CC3CCCO3)n2)cc1 (configuration not stated) -4.37%, CCOCCCNc1c(CC)c(C)c(C#N)c2nc3ccccc3n12 -2.98%, O=C1Nc2cc(C(=O)N3CCC(N4CCCCC4)CC3)ccc2S/C1=C\c1ccccc1 -4.01%, CCC1CCCCN1CCCNC(=O)c1cc2c(Cl)nc3ccccc3c2s1 (configuration not stated) -2%, Cc1ccc2nc(C)c3c(c2c1)N(c1ccccc1)CC3 -3.39%, Fc1ccc(-c2ccc(CNCc3ccccn3)o2)cc1Cl -3.51%, CC(NS(=O)(=O)c1ccccc1)c1n[nH]c(=S)n1-c1ccccc1 (configuration not stated) -3.01%, Cn1c(=O)c2c(nc(N3CCOCC3)n2CCNC2=NCCC2)n(C)c1=O -2.77%, CCN(CC)CCOc1ccc2c(c1)C(=NNC(=O)c1ccccn1)c1cc(OCCN(CC)CC)ccc1-2 -6.88%, CC(=O)c1ccc(-c2ccc(Cn3c(C)nc4cc(N)c(C)nc43)cc2)cc1 -2.57%, CCCc1ccc(OCCNC(=O)c2ccco2)cc1 -3.83%, CN(C)CCNc1ccc(-c2n[nH]c(=O)c3ccccc23)cc1[N+](=O)[O-] -3.19%, COc1ccc(Cc2nnc(NS(=O)(=O)Cc3ccccc3)s2)cc1 -2.35%, CC(C)(C)CC(=O)Nc1nnc(SCC(=O)NCc2cccs2)s1 -4.47%, CC1CCCC(C)N1CCCNC(=O)c1cc2c(=O)n(C)c3ccccc3c2n1C (configuration not stated) -3.58%
